Measured values published in PubChem BioAssay.
Where “and” joins values, the source holds several entries; their conditions need not be identical. Identical values can stand only once. Calls of active or inactive are those of the source.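 The calls were made as follows, unless noted: active = compounds whose cell count with miR-34 switched on is under 0.7 times the count with it off; inactive = the rest.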

What was measured:
[1] = sensitizers of A549 cells to miR-34 induction, primary screen, imaging, A549 dox-inducible miR-34, nuclei and caspase counts (AID 1347080); settings: A549 miR-34 inducible, Hoechst nuclei count, 48 h
[2] = survival rescue of mitochondrial mutant cells in low glucose, primary screen, MELAS cybrids, Rieske KO mouse fibroblasts, CellTiter-Glo (AID 1508586;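 active = mean z-score across replicates of 1.96 or higher in either the MELAS or the Rieske mutant cell line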;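 also: z relative to plate mean and SD of compound and empty wells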)
[3] = stronger effect = lower value, cell number ratio, induced over uninduced
[4] = measured here: relative caspase fold change +Dox/-Dox
[5] = measured here: total cells with miR-34 induction, stronger effect = lower value
[6] = measured here: total cells without miR-34 induction
[7] = MELAS cybrid survival, CellTiter-Glo 48 h, stronger effect = higher value
[8] = Rieske KO mouse fibroblast survival, CellTiter-Glo 72 h
Also: test concentration not given here.

COc1ccc(C2CC(=O)c3c(O)cc(OC4OC(COC5OC(C)C(O)C(O)C5O)C(O)C(O)C4O)cc3O2)cc1O (stereo not given)
fold change [1, 3]: 0.944 (inactive) and 0.996 (inactive)
fold change [1, 4]: 0.804 and 0.887
cell count [1, 5]: 9100 and 9620
cell count [1, 6]: 9630 and 9660
z-score [2, 7]: -0.317 (inactive) and -0.329 (inactive)
z-score [2, 8]: 0.0192 and 0.287

CN1CCCC1CCO[C@](C)(c1ccccc1)c1ccc(Cl)cc1 (stereo not given in full)
fold change [1, 3]: 0.919 (inactive)
fold change [1, 4]: 1.18
cell count [1, 5]: 7530
cell count [1, 6]: 8200
z-score [2, 7]: -0.384 (inactive)
z-score [2, 8]: 0.111

C1=CCOCc2cc(ccc2OCCN2CCCC2)Nc2nccc(n2)-c2cccc(c2)COC1
fold change [1, 3]: 0.848 (inactive)
fold change [1, 4]: 0.685
cell count [1, 5]: 776
cell count [1, 6]: 915
z-score [2, 7]: 3.58 (active)
z-score [2, 8]: -5.03

CS(=O)(=O)c1ccc(C(O)C(CO)NC(=O)C(Cl)Cl)cc1 (stereo not given)
fold change [1, 3]: 0.959 (inactive)
fold change [1, 4]: 1.06
cell count [1, 5]: 8650
cell count [1, 6]: 9010
z-score [2, 7]: -0.348 (inactive)
z-score [2, 8]: 0.589

CC1(C)SC2C(NC(=O)C(NC(=O)N3CCNC3=O)c3ccccc3)C(=O)N2C1C(=O)O (stereo not given)
fold change [1, 3]: 0.905 (inactive)
fold change [1, 4]: 1.06
cell count [1, 5]: 8030
cell count [1, 6]: 8880
z-score [2, 7]: -0.162 (inactive)
z-score [2, 8]: -0.16

CCN1CCN(C(=O)NC(C(=O)NC2C(=O)N3C2SC(C)(C)C3C(=O)O)c2ccccc2)C(=O)C1=O (stereo not given)
fold change [1, 3]: 0.885 (inactive)
fold change [1, 4]: 1.67
cell count [1, 5]: 8860
cell count [1, 6]: 10000
z-score [2, 7]: -0.177 (inactive)
z-score [2, 8]: -0.164

Cc1c(C(=O)Nc2ccc(N3CCC(N4CCOCC4)CC3)c(C#N)c2)cnn1-c1ccc(Cl)cc1
fold change [1, 3]: 0.979 (inactive)
fold change [1, 4]: 0.399
cell count [1, 5]: 1870
cell count [1, 6]: 1910
z-score [2, 7]: -0.464 (inactive)
z-score [2, 8]: -0.322

CCC1=CC2CN(C1)Cc1c([nH]c3ccccc13)[C@@](C(=O)OC)(c1cc3c(cc1OC)N(C)[C@@H]1[C@@]34CCN3CC=C[C@@](CC)(C(OC(C)=O)[C@]1(O)C(=O)OC)[C@@H]34)C2 (stereo not given in full)
fold change [1, 3]: 1.11 (inactive)
fold change [1, 4]: 0.608
cell count [1, 5]: 1810
cell count [1, 6]: 1620
z-score [2, 7]: 2.06 (active)
z-score [2, 8]: -0.337

NC(=O)c1cnc(NC2CCCCC2N)nc1Nc1cccc(-n2nccn2)c1 (stereo not given)
fold change [1, 3]: 0.82 (inactive)
fold change [1, 4]: 0.778
cell count [1, 5]: 1580
cell count [1, 6]: 1920
z-score [2, 7]: -0.344 (inactive)
z-score [2, 8]: -1.57

Cc1ccc(S(=O)(=O)c2ccc([N+](=O)[O-])o2)cc1
fold change [1, 3]: 1.58 (inactive)
fold change [1, 4]: 0.353
cell count [1, 5]: 1860
cell count [1, 6]: 1180
z-score [2, 7]: -1.09 (inactive)
z-score [2, 8]: -6.94

Cc1cc(CS(=O)(=O)c2ccccc2)cc(OCc2ccc(CN3CCCC3CO)cc2)c1 (stereo not given)
fold change [1, 3]: 0.932 (inactive)
fold change [1, 4]: 0.28
cell count [1, 5]: 7820
cell count [1, 6]: 8380
z-score [2, 7]: 0.0407 (inactive)
z-score [2, 8]: 0.831

COc1cc(C=CC(=O)C=C(O)C=Cc2ccc(O)c(OC)c2)ccc1O
fold change [1, 3]: 0.901 (inactive)
fold change [1, 4]: 0.689
cell count [1, 5]: 8110
cell count [1, 6]: 9000
z-score [2, 7]: -0.431 (inactive)
z-score [2, 8]: 0.0298

Cc1cc(C(C)Nc2ccccc2C(=O)O)c2nc(N3CCOCC3)cc(=O)n2c1 (stereo not given)
fold change [1, 3]: 0.956 (inactive)
fold change [1, 4]: 0.866
cell count [1, 5]: 5770
cell count [1, 6]: 6030
z-score [2, 7]: -0.296 (inactive)
z-score [2, 8]: -0.288

Nc1cc(F)ccc1NC(=O)C=Cc1cnn(CC=Cc2ccccc2)c1
fold change [1, 3]: 0.91 (inactive)
fold change [1, 4]: 0.53
cell count [1, 5]: 6990
cell count [1, 6]: 7680
z-score [2, 7]: -0.402 (inactive)
z-score [2, 8]: -2.77

CC1C[C@H]2[C@@H]3CC(F)C4=CC(=O)C=C[C@]4(C)[C@]3(F)C(O)C[C@]2(C)[C@@]1(O)C(=O)CO (stereo not given in full)
fold change [1, 3]: 0.843 (inactive)
fold change [1, 4]: 1.01
cell count [1, 5]: 4530
cell count [1, 6]: 5380
z-score [2, 7]: -0.358 (inactive)
z-score [2, 8]: -0.303

O=c1ncccn1C1OC(CO)C(O)C1O (stereo not given)
fold change [1, 3]: 0.912 (inactive)
fold change [1, 4]: 0.461
cell count [1, 5]: 8580
cell count [1, 6]: 9410
z-score [2, 7]: -0.447 (inactive)
z-score [2, 8]: -1.06

CC1(C)S[C@H]2C(NC(=O)C(N)c3ccccc3)C(=O)N2C1C(=O)O (stereo not given in full)
fold change [1, 3]: 0.913 (inactive)
fold change [1, 4]: 0.727
cell count [1, 5]: 8130
cell count [1, 6]: 8910
z-score [2, 7]: -0.295 (inactive)
z-score [2, 8]: -0.19

C=C1C(=O)OC2C1CCC(C)=CCC[C@@]1(C)OC21 (stereo not given in full)
fold change [1, 3]: 0.965 (inactive)
fold change [1, 4]: 0.646
cell count [1, 5]: 8720
cell count [1, 6]: 9040
z-score [2, 7]: 0.936 (inactive)
z-score [2, 8]: -0.281

CNC1C(O)C(NC)[C@H]2O[C@@]3(O)C(=O)CC(C)O[C@H]3O[C@@H]2C1O (stereo not given in full)
fold change [1, 3]: 1.01 (inactive)
fold change [1, 4]: 0.997
cell count [1, 5]: 9590
cell count [1, 6]: 9460
z-score [2, 7]: -0.277 (inactive)
z-score [2, 8]: 0.762

CC1C[C@H]2[C@@H]3CCC4=CC(=O)C=C[C@]4(C)[C@@H]3C(=O)C[C@]2(C)[C@]1(O)C(=O)CO (stereo not given in full)
fold change [1, 3]: 1.57 (inactive)
fold change [1, 4]: 0.521
cell count [1, 5]: 7500
cell count [1, 6]: 4760
z-score [2, 7]: -0.4 (inactive)
z-score [2, 8]: 0.152
